Source: PubChem BioAssay AID488890 (Southern Research Specialized Biocontainment Screening …, 2010)
Hit rate of the full screen: of about 320,000 compounds, about 1,300 (0.41%) were called active. About 3% were inconclusive and are not listed. The rule behind the calls is not given here. The list is a sample of the results. Results with a measured potency or affinity are listed apart.

Assay: growth inhibition of non-replicating M. tuberculosis (AID 488890);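 note: plate controls were DMSO cells for no effect and high antibiotic wells for full effect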
Settings: Mycobacterium tuberculosis non-replicating, at 25 µM, stronger effect = higher value
With `CCOC(=O)c1cc2c(C)[nH]c(C)c2cc(C(=O)OCC)c1=O` the inhibition was -5.61%.
`CC(Oc1ccc(Cl)cc1Cl)C(=O)Nc1ccc(O)cc1` (configuration not stated) gave an inhibition of -1.96%.
`CC(=O)Nc1ccc(NC(=O)C(C)Oc2ccc(Cl)cc2Cl)cc1` (configuration not stated) showed an inhibition of 4.67%.
Work on `CC(=O)c1cnc(Nc2nc(C)c3cc(C)c(C)cc3n2)nc1C` yielded an inhibition of 16.2%.
For `COc1ccc(-c2cc3ccccc3oc2=O)cc1`, the inhibition was 24.3%.
Compound `O=c1oc2ccccc2cc1-c1nc(-c2ccccc2)no1` has an inhibition of -0.8%.
In the case of `COc1ccc(-c2nc3c(c(SCC(=O)N4CCOCC4)n2)COC(C)(C)C3)cc1`, the inhibition is reported as -3.27%.
`CC1CCCCC1NC(=O)CN1C(=O)NC(C)(c2ccc(OC(F)F)cc2)C1=O` (configuration not stated) gave an inhibition of -1.28%.
`CCn1nnnc1NC(=O)c1ccc2ccccc2c1` showed an inhibition of -1.96%.
With `CCCCC(=O)Nc1nnnn1CCC` the inhibition was 12.9%.
For `CCCn1nnc(NC(=O)c2ccc3ccccc3c2)n1`, the inhibition was -1.15%.
With `CCCn1nnnc1NC(=O)COc1ccc(Cl)c(C)c1` the inhibition was 74.2%.
For `CCCn1nnnc1NCc1ccc(Cl)cc1Cl`, the inhibition was 1.4%.
`CCCn1nnnc1NC(=O)c1cc(Br)ccc1OC` gave an inhibition of 66.1%.
`Cc1ccccc1NC(=O)c1ccc2ccccc2c1` gave an inhibition of 40.9%.
In the case of `Cc1nnc(NC(=O)c2ccc3ccccc3c2)s1`, the inhibition is reported as 9.74%.
`CC(Oc1ccccc1)C(=O)OCC(=O)Nc1ccc2c(c1)OCO2` (configuration not stated) gave an inhibition of 23.9%.
`CCOC(=O)c1sc2nc(C)nc(N3CCN(S(=O)(=O)c4ccccc4)CC3)c2c1C` gave an inhibition of 34.9%.
With `CCOC(=O)c1c(-c2ccccc2Cl)cn2ccccc12` the inhibition was 3.48%.
For `CCCCn1c(=O)[nH]c(=O)c2c1nc(-c1ccc(C(F)(F)F)cc1)n2C`, the inhibition was 2.06%.
`C=CCn1c(CCC)nc2ccccc21` gave an inhibition of 59.2%.
Compound `Cc1ccc(CNC(=O)COC(=O)CSc2ccc(Br)cc2C)cc1` has an inhibition of 71.4%.
`CN(CC(=O)Nc1cccc(F)c1)C(=O)c1ccccc1OCC(=O)Nc1cccc(C(F)(F)F)c1` showed an inhibition of 1.32%.
`CCc1cc2cc(C)ccc2nc1SCC(=O)NNC(=O)c1ccco1` gave an inhibition of -31.6%.
Compound `O=C(O)c1cccc(S(=O)(=O)N2CCC(n3nnc4cc(C(F)(F)F)ccc43)CC2)c1` has an inhibition of 3.59%.
Compound `CC(=O)c1cccc(NC(=O)N(c2ccccc2)c2ccccc2)c1` has an inhibition of 4.45%.
Compound `Cc1ccc(S(=O)(=O)NCCc2nnc3ccc(SCC(=O)Nc4nc(C)cs4)nn23)cc1` has an inhibition of -6.91%.
For `CC1=CC(C)(C)Nc2ccc(OC(=O)CN3C(=O)c4cccc5cccc(c45)C3=O)cc21`, the inhibition was 78.9%.
`CC1=CC(C)(C)Nc2ccc(OC(=O)CCN3C(=O)c4ccccc4C3=O)cc21` showed an inhibition of 19%.
With `COc1ccc([C@H]2CC(=O)C=C(c3cccc(OC(F)(F)F)c3)C2)cc1` the inhibition was 24.7%.
Compound `NC(=O)Nc1cc(Cl)ccc1Cl` has an inhibition of -13.6%.
In the case of `NC(=O)N/N=C1\CCS(=O)(=O)c2ccc(F)cc21`, the inhibition is reported as 1.74%.
For `S=C(NC1CCCCCC1)NC1CCCC1`, the inhibition was 71.8%.
With `c1ccc(-c2nc3ccccc3[nH]2)nc1` the inhibition was 20.2%.
With `O=c1[nH]c(-c2ccncc2)nc2ccccc12` the inhibition was 26.6%.
Work on `O=C(COc1ccc(/C=N/NC(=O)C(=O)N2CCCCCC2)cc1)Nc1ccccc1Cl` yielded an inhibition of 74.1%.
`Cc1ccc(C)c(S(=O)(=O)NCC(c2ccco2)N2CCc3ccccc3C2)c1` (configuration not stated) showed an inhibition of 10.8%.
`COc1ccc(C(=O)NC(C)c2ccc(-n3ccnc3)cc2)cc1[N+](=O)[O-]` (configuration not stated) gave an inhibition of 6.19%.
With `CC(NC(=O)c1ccc(N(C)C)c([N+](=O)[O-])c1)c1ccc(-n2ccnc2)cc1` (configuration not stated) the inhibition was 8.22%.
In the case of `O=C(Nc1ccccc1C(F)(F)F)c1ccsc1`, the inhibition is reported as -9.54%.
`CN(Cc1cnn(C)c1)Cc1nc(COc2ccccc2)no1` gave an inhibition of 12.5%.
In the case of `COc1ccc(OC)c(NC(=O)CSC2=NN3CCCC(=O)N=C3S2)c1`, the inhibition is reported as -10.2%.
Work on `O=C(CNCc1ccco1)Nc1ccccc1-n1cccc1` yielded an inhibition of 5.71%.
Compound `O=C(NCC(c1ccco1)N1CCN(c2ccccc2)CC1)C(=O)NC1CCCCC1` (configuration not stated) has an inhibition of -8.96%.
`Cc1cc2c(cc1C)N(C(=O)CSC1=NCCS1)C(C)(C)c1ssc(=S)c1-2` showed an inhibition of 27.9%.
Work on `Cn1c(O)c(N=NC(=O)c2cc(-c3cccs3)nc3ccccc23)c2ccccc21` yielded an inhibition of -7.82%.
`O=C(COc1ccc2oc(-c3ccccc3)cc(=O)c2c1)Nc1ccccc1` showed an inhibition of 52.2%.
For `O=C(COc1cc(O)c2c(=O)cc(-c3ccccc3)oc2c1)c1ccccc1`, the inhibition was -7.87%.
Compound `COc1ccc(C(=O)c2ccccc2)c(O)c1` has an inhibition of 26.2%.
For `CCOC(=O)c1cc(=O)c2ccc(OCC(=O)Nc3ccccc3)cc2o1`, the inhibition was 0.19%.
For `CC(C)(C)OC(=O)COc1cc(O)c2c(=O)cc(-c3ccccc3)oc2c1`, the inhibition was 53.9%.
Compound `Cc1ccc(OCC(=O)OCC(=O)c2ccccc2)cc1C` has an inhibition of 20.6%.
`NC(=O)c1ccc(NC(=O)CN2CCOCC2)cc1` gave an inhibition of -9.52%.
Work on `Oc1ccc(/C=N/NP(=S)(c2ccccc2)c2ccccc2)c(O)c1O` yielded an inhibition of -2.4%.
Compound `COc1ccc(OC)c(/C=C/C(=O)OCC(=O)NCc2cccs2)c1` has an inhibition of 22.8%.
With `N#Cc1cnn2c(N)c(-c3ccc(Cl)cc3)cnc12` the inhibition was -16.2%.
With `CCn1c(CC(=O)Nc2ccc(C)cc2)nnc1SCC(=O)N1CCN(c2ccccc2)CC1` the inhibition was 21%.
Work on `COC(=O)c1cc(/C=C/c2ccccc2)[nH]n1` yielded an inhibition of 15.2%.
`Cc1cc(NC(=O)/C=C/c2ccccc2)no1` showed an inhibition of 17.2%.
Work on `Cc1cccc(C)c1NC(=S)NCCCN1CCCC1=O` yielded an inhibition of -28.2%.
`CCOc1ccc(N(CC(=O)Nc2ccc(OC)cc2OC)S(=O)(=O)c2c(C)[nH]c(=O)[nH]c2=O)cc1` showed an inhibition of 25.1%.
For `O=c1c2cnn(-c3ccccc3)c2nc(-c2cccs2)n1-c1ccc(Br)cc1`, the inhibition was 8.85%.
`O=c1oc(-c2cccs2)nc2ccccc12` showed an inhibition of 48.8%.
With `N#Cc1c(NCCCO)nc(NCc2ccccc2)c2c1CCN(Cc1ccccc1)C2` the inhibition was 26.6%.
Compound `O=C(NNC(=O)C12CC3CC(CC(C3)C1)C2)c1ccncc1` has an inhibition of 4.55%.
`C/C(=N\NC(=O)c1ccccn1)C12CC3CC(CC(C3)C1)C2` showed an inhibition of 54.4%.
With `O=C(OCC(=O)C12CC3CC(CC(C3)C1)C2)c1cnccn1` the inhibition was 17.7%.
Work on `O=C(COC(=O)c1ccccn1)NC12CC3CC(CC(C3)C1)C2` yielded an inhibition of 30.9%.
Work on `CC(C)N1CCN(Cc2nc3ccccc3s2)CC1CCO` (configuration not stated) yielded an inhibition of 8.77%.
`Cc1cc(C)c2cc(C(=O)Nc3ccc4c(c3)OCO4)[nH]c2c1` showed an inhibition of -16.4%.
Work on `CCOC(=O)c1c(NC(=O)C(C)N2CCN(S(=O)(=O)c3cccs3)CC2)sc2c1CCC(C)C2` (configuration not stated) yielded an inhibition of -4.48%.
For `COc1ccc(/C=C/C(=O)Oc2ccc(C)cc2)cc1`, the inhibition was 65.3%.
`Cc1ccc(-c2cc(-c3ccc(C)cc3)[n+](C)o2)cc1` gave an inhibition of 24.7%.
With `CC1Cc2ccccc2N1C(=O)CCS(=O)(=O)c1cccs1` (configuration not stated) the inhibition was 15.3%.
In the case of `COc1ccc(CCNC(=O)Cc2ccc(OC)c(OC)c2)cc1OC`, the inhibition is reported as 13.8%.
`Nc1ccccc1C(=O)OCc1ccc([N+](=O)[O-])cc1` gave an inhibition of 3.01%.
With `O=C(OCc1cccc([N+](=O)[O-])c1)c1cnccn1` the inhibition was 17.7%.
`COc1ccc(C(C)=O)cc1COC(=O)c1cc2ccccc2cc1O` gave an inhibition of 2.94%.
In the case of `O=C(Cc1ccccc1[N+](=O)[O-])OCc1cccc([N+](=O)[O-])c1`, the inhibition is reported as 34.7%.
Compound `COc1ccc(C(C)=O)cc1COC(=O)c1cc(C)nc2ccccc12` has an inhibition of 7.17%.
With `O=C(OCc1cc([N+](=O)[O-])cc2c1OCOC2)c1ccc2ccccc2n1` the inhibition was 74.8%.
Work on `c1ccc(OCCn2cnc3ccccc32)cc1` yielded an inhibition of 1.01%.
For `CSc1ccccc1OCc1cc(C(=O)N(Cc2nccn2C)C(C)C)no1`, the inhibition was -13.1%.
With `Cc1ccnc(Nc2nc(-c3sc(C)nc3C)cs2)c1` the inhibition was 36.1%.
For `O=C(NCc1cccnc1)c1cccc(F)c1`, the inhibition was -1.31%.
Work on `CCn1cc(C(=O)OCC(=O)NCc2ccc3c(c2)OCO3)c(=O)c2ccc(C)nc21` yielded an inhibition of 40.4%.
In the case of `CCC(C(=O)Nc1ccc2c(c1)OCCO2)n1nnc2ccccc2c1=O` (configuration not stated), the inhibition is reported as 6.85%.
